The text below walks through data of article PMC12136788.

Where a chain is given by its changes, count along the chain named. Over roughly 5,800 sequences, “enrichment r” has its median near 0.54; the highest 2% begin near 16. The sample as a whole holds a higher share of the highest values than the screen did.

Sequences and labels used below:
B1: chr22:49888080:49888186:+|3pUTR|ENSG00000100426|unk|FALSE|unique (ssRNA)
RNA: GGGAGUUCUACAGUCCGACGAUCUGGCUUAUUAACAGGGAAGAAGCUUGUUAUAUUCCAGUUGUAAGAAUAGCCUUAGUGUUUAGAUUUUUUUAUGAUAGGGAAGAUGCGGCCAUCACUGGGAUAUUUUCAAAUCCCAAGGACCAACAGAGGAUUGAGCAUCA
B2: chr19:35555165:35555334:-|CDS|ENSG00000105675|control|control|control (ssRNA)
RNA: GGGAGUUCUACAGUCCGACGAUCGGCCGUCACGGGGGAUGGUGUGAAUGACUCCCCAGCUCUGAAGAAGGCAGACAUCGGAGUAGCCAUGGGCAUCGCUGGCUCAGAUGCUGCCAAAAAUGCAGCUGACAUGAUCCUGCUGGACAACAGAGGAUUGAGCAUCA
B3: chr7:39987650:39987751:+|CDS|ENSG00000065883|unk|total|mutant (ssRNA)
RNA: GGGAGUUCUACAGUCCGACGAUCUCCCGGCAUUCAAGAUCUCGCCGCAGGCACAGAUUGUCCCGAUCCAGAAGUCGUCAUUCCCGUAUUUCUCCCCGCACACUAACUCUGAAGAGCCGCCUGGCAGCUGAAUUGAACAAGAAUCAACAGAGGAUUGAGCAUCA
B4: chr1:6224442:6224573:-|3pUTR|ENSG00000116237|msi1_unk|FALSE|overlapping (ssRNA)
RNA: GGGAGUUCUACAGUCCGACGAUCCUAUACAAUUUUAAAAAUACUUCCUCAUAGGAUGCUUUGGCCCUUCAUCUAUUUAAUCAUAGCUACAUACCUAUUUUUUAUAAGUAGCAGUACACAUUCAAAGGGGUAUUCCUAGCUCAACAACAGAGGAUUGAGCAUCA
B5: chr12:68839811:68839877:+|CDS_3pUTR|ENSG00000135679|msi1_unk|FALSE|overlapping (ssRNA)
RNA: GGGAGUUCUACAGUCCGACGAUCAUAAGCCCUGCCCAGUAUGUAGACAACCAAUUCAAAUGAUUGUGCUAACUUAUUUCCCCUAGUUGACCUGUCUAUAAGAGAAUUAUAUAUUUCUAACUAUAUAACCCUAGGAAUUUAGACCAACAGAGGAUUGAGCAUCA
B6: chr11:69653362:69653473:+|3pUTR|ENSG00000110092|msi1_unk|total|mutant (ssRNA)
RNA: GGGAGUUCUACAGUCCGACGAUCACUGCCAUGUACCCGUUUCCGUUUUCUCUCCGAACAUUGUAUUACAGAUGCCUUUUUUGCCGUUUUUUUUUUUUUUAUGUGAUCAAUUUUGACUUAAUGUGAUUACUGCUCUAUUCCAAACAACAGAGGAUUGAGCAUCA
B7: chrX:129805617:129805718:-|3pUTR|ENSG00000188706|msi1|FALSE|unique (ssRNA)
RNA: GGGAGUUCUACAGUCCGACGAUCUCUUUUCCCAUUAGAUAUAUGUAAGUAGUUGUAGUAGAGAUAAUAAUUGACAUUUCUCGUAGACUACCCAGAAACUUUUUUAAUACCUGUGCCAUUCUCAAUAAGAAUUUAUGAGAUGCCCAACAGAGGAUUGAGCAUCA
B8: chr11:69653362:69653473:+|3pUTR|ENSG00000110092|msi1_unk|FALSE|overlapping (ssRNA)
RNA: B6 RNA with C36U, C37A, C42U, C43A, C53U, C54A, C83U, C84A
B9: chr7:158734047:158734148:-|3pUTR|ENSG00000117868|msi1_unk|total|mutant (ssRNA)
RNA: GGGAGUUCUACAGUCCGACGAUCCUACCCGGAACACACCCUCUCACAGACGUACCAAUGUUAUUUUUAUAAUUUCAUGGAUUCCGUUAUACAUACCUUAACCGUUUUAUAAAAUUGUUGACAUUUCAGGCAAAUUUGGCCAAUCAACAGAGGAUUGAGCAUCA
B10: chr19:9526975:9527076:-|3pUTR|ENSG00000130818|unk|total|mutant (ssRNA)
RNA: GGGAGUUCUACAGUCCGACGAUCCCUCUCAGACCUUCCAUCAUUACUAUAUUUCACUUUUAUGCCUAUAAACACACACAAAUCCGCAUAUGUAAUCUAAUACAUUGCCGCUAUUUUUCAGAAGUUAUCAGAUCAAUUAAGUAUCAACAGAGGAUUGAGCAUCA
B11: chr2:165880514:165880799:-|CDS|ENSG00000123607|control|control|control (ssRNA)
RNA: GGGAGUUCUACAGUCCGACGAUCGAUGGCAUGGAAAUAUAGCAAUCGGACAAAUCCGGCAGUAGGUGAGUUUGGCAAUCACCUAGAUUUUUCACAGAAAAAUUAUGUUGUAUUUAUUAAUUUUCAUUUAAAUGCAUUUGAUUUCAACAGAGGAUUGAGCAUCA
B12: chr1:6224442:6224573:-|3pUTR|ENSG00000116237|msi1_unk|total|mutant (ssRNA)
RNA: B4 RNA with U51C, A52C, U83C, A84C, U108C, A109C, U136C, A137C
B13: chrX:129805617:129805718:-|3pUTR|ENSG00000188706|msi1|total|mutant (ssRNA)
RNA: B7 RNA with U35C, A36C, U49C, A50C, U55C, A56C, U58C, A59C, U83C, A84C
B14: chr7:158734047:158734148:-|3pUTR|ENSG00000117868|msi1_unk|FALSE|overlapping (ssRNA)
RNA: B9 RNA with C83U, C84A, C101U, C102A
B15: chr21:25881503:25881610:-|3pUTR|ENSG00000142192|msi1_unk|FALSE|overlapping (ssRNA)
RNA: GGGAGUUCUACAGUCCGACGAUCACAAACCCGUUUUAUGAUUUACUCAUUAUCGCCUUUUGACAGCUGUGCUGUAACACAAGUAGAUGCCUGAACUUGAAUUAAUCCACACAUCAGUAAUGUAUUCUAUCUCUCUUUACAUUUCAACAGAGGAUUGAGCAUCA
B16: chr2:205797254:205797461:+|3pUTR|ENSG00000118257|msi1|total|mutant (ssRNA)
RNA: GGGAGUUCUACAGUCCGACGAUCUCACCCUCCCAUGAUGCGCAGUGUUCAGAAAGCUGGUAAGUCCCCGGGAUUUCCAGAAGCCGCCUGCAGAAGAAGGUAAGUUUGAAAGCCACUCCAGGGGUCCUGAUGCUGUCAUGCUCACAACAGAGGAUUGAGCAUCA
B17: chr1:233671823:233671924:+|3pUTR|ENSG00000135750|msi1|total|mutant (ssRNA)
RNA: GGGAGUUCUACAGUCCGACGAUCUGCUGCUGUGGUCCGAAGCAGAUUUUAUACUUUUAACUGGAAACUUUGGGGUUUGCAUUCCGAUCAUUCCGCUGAUGGCUAAACCGCAAAAUUUAUAUUCCGAAGCAAAAAAAAAAAGCACAACAGAGGAUUGAGCAUCA
B18: chr3:133826890:133826991:-|3pUTR|ENSG00000154917|unk|total|mutant (ssRNA)
RNA: GGGAGUUCUACAGUCCGACGAUCUUUGAACGUGUUUCAGAUGUCAUGUGUUCCGUUUUUAUAUGUGUGUACAUAAUUAUAUACCGAGACCGACUUGUGUAUACACCUUCCACAAACACAUCCUCACGGAGAUACAUGUGCUCACAACAGAGGAUUGAGCAUCA
B19: chr4:140153917:140154018:-|5pUTR|ENSG00000196782|msi1|FALSE|bound_elsewhere (ssRNA)
RNA: GGGAGUUCUACAGUCCGACGAUCUUUGCAGUCGCCUCGGACUGUCCAUGUGUUUACUUCCCCCAGCCCGAGGAUUCGAUAUCUAGGUUCCUGUGAAAUGCAACUGAGCAGCCAAAGUACUUUGAGAACACGGGGCGGCAUAAACAACAGAGGAUUGAGCAUCA
B20: ENSG00000070961:be:win_2801|CDS|ENSG00000070961|bound_else_gene|NA|bound_elsewhere_windowed (ssRNA)
RNA: GGGAGUUCUACAGUCCGACGAUCGUCAUGCAUUCUAUCAACUUGUAGUAGUCUUUACACUCUUAUUUGCUGGAGAAAAGUUUUUUGACAUUGAUAGUGGAAGAAAUGCUCCUUUGCAUGCUCCUCCUUCAGAACAUUAUACUACAACAGAGGAUUGAGCAUCA
B21: chr10:122937732:122937852:-|CDS|ENSG00000119965|unk|total|mutant (ssRNA)
RNA: GGGAGUUCUACAGUCCGACGAUCGUAAGUGACAACUCAAAUAUACCCAACUCCGAGUUGCUGCCUUUUCUCCAGAAUUUAUGCCGUCAAGUUAAUCAUCUCCAUGUGGGAAAUAAGACCGAGUGUCAGGAAAACAUCACCAAGCAACAGAGGAUUGAGCAUCA
B22: chr4:168927217:168927233:+|3pUTR|ENSG00000129116|msi1_unk|FALSE|overlapping (ssRNA)
RNA: GGGAGUUCUACAGUCCGACGAUCAACCACCCAAAUGACCAAGGCAUAUAUAGUAUUUGGAGGAAUCAGGGGUUUGGAAGGAGUAGGGAGGAGAAUGAAGGAAAAUGCAACCAGCAUGAUUAUAGUGUGUUCAUUUAGAUAAAACAACAGAGGAUUGAGCAUCA

Sequence of MSI1 full-length (Q61474 whole entry): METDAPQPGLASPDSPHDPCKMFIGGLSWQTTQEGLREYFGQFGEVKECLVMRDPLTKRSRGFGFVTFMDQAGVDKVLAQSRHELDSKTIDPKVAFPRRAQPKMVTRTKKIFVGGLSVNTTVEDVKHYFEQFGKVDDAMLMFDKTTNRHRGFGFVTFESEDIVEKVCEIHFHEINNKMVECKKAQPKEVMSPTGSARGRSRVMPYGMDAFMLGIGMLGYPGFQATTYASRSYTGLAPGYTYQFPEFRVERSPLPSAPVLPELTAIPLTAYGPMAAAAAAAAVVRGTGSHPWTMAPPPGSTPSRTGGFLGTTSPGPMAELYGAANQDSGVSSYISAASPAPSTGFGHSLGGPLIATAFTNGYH

This experiment addresses MSI1 full-length (mouse, UniProt Q61474 1-362). Briefly: nsRBNS (natural sequence RNA bind-n-seq); RBNS binding buffer (assumed for nsRBNS): 25 mM Tris pH 7.5, 150 mM KCl, 3 mM MgCl2, 0.01% Triton X-100, 500 ug/ml BSA, 20 U/ml SUPERase-In, 4 C; UNK is unkempt and MSI1 is Musashi-1; names of the RNAs are library labels; protein concentration not given here; high values mean tight binding.
The molecule B1 had a binding signal of 11.3 enrichment R.

Regarding B2, the binding signal was found to be 0.465 enrichment R.

Molecule B3 yielded a binding signal of 0.458 enrichment R.

B4 showed a binding signal of 7.66 enrichment R.

In the case of B5, the binding signal amounted to 3.21 enrichment R.

On to B6, for which the binding signal turned out to be 1.65 enrichment R.

Turning to B7, the binding signal was 71.9 enrichment R.

The molecule B8 yielded a binding signal of 32.9 enrichment R.

B9 gave a binding signal of 0.582 enrichment R.

The molecule B10 came in with a binding signal of 9.57 enrichment R.

In the case of B11, the binding signal is 0.379 enrichment R.

B12 returned a binding signal of 18.3 enrichment R.

The molecule B13 showed a binding signal of 0.608 enrichment R.

Take B14: the binding signal worked out at 20.8 enrichment R.

As for B15, the binding signal is 0.949 enrichment R.

B16 returned a binding signal of 0.483 enrichment R.

For B17, the binding signal worked out at 0.297 enrichment R.

For B18, the binding signal was 0.348 enrichment R.

Molecule B19 displayed a binding signal of 0.362 enrichment R.

For the molecule B20, the binding signal is 0.822 enrichment R.

As for B21, the binding signal was 0.448 enrichment R.

Consider B22, for which the binding signal is 4.58 enrichment R.
